# The sample as a whole holds a higher share of the strongest signals than the screen did.
# B1: CM2 (Cordyceps militaris) (protein)
# chain: MEIAEQNVGKSCAIVNLIPPKEGSNIWTAKQVTIARNLPPNRGTGRHQIDWSFGPVKVTGYVDTTNWEIGVTVSIMGIDLGTVYGNLRDGVVLNVDLFLAKGQVRFYLKNGNEVWVHLSVEIRFDGKFEGDYKIITV
# What was measured:
# Assay in all cases: glycan array binding signal (z-score within array); higher = stronger binding
# Conditions in all cases: glycan notation: IUPAC condensed, linker removed
# [1] = molecular target: Fuc(a1-2)Gal(b1-3)GalNAc(b1-4)[Neu5Ac(a2-3)]Gal(b1-4)Glc
# How it was run: (§1)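 Glycan array binding is given as a within-array Z-score, which can be read as non-binding when negative. The arrays, 3228 of them, came from the Consortium for Functional Glycomics database and were retained only where the protein sequence was available. Z-scores were averaged across arrays of the same protein sequence at different concentrations or buffers and across linkers.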
# Fuc(a1-2)Gal(b1-4)Glc6S = molecular target: Fuc(a1-2)Gal(b1-4)Glc6S
# How it was run: as §1
# [2] = molecular target: Fuc(a1-2)[Gal(a1-3)]Gal(b1-4)[Fuc(a1-3)]GlcNAc
# How it was run: as §1
# [3] = molecular target: Fuc(a1-2)[GalNAc(a1-3)]Gal(b1-3)GlcNAc
# How it was run: as §1
# [4] = molecular target: Fuc(a1-2)[GalNAc(a1-3)]Gal(b1-3)GlcNAc(b1-3)GalNAc
# How it was run: as §1
# [5] = molecular target: Fuc(a1-2)[GalNAc(a1-3)]Gal(b1-4)GlcNAc(b1-2)Man(a1-3)[Fuc(a1-2)[GalNAc(a1-3)]Gal(b1-4)GlcNAc(b1-2)Man(a1-6)]Man(b1-4)GlcNAc(b1-4)[Fuc(a1-6)]GlcNAc
# How it was run: as §1
# [6] = molecular target: Fuc(a1-3)[Gal(b1-4)]GlcNAc
# How it was run: as §1
# [7] = molecular target: Gal(a1-3)Gal(b1-3)GlcNAc(b1-2)Man(a1-3)[Gal(a1-3)Gal(b1-3)GlcNAc(b1-2)Man(a1-6)]Man(b1-4)GlcNAc(b1-4)GlcNAc
# How it was run: as §1
# [8] = molecular target: Gal(a1-3)Gal(b1-4)GlcNAc(b1-6)GalNAc
# How it was run: as §1
# [9] = molecular target: Gal(b1-3)GlcNAc(b1-3)Gal(b1-4)GlcNAc(b1-2)[Gal(b1-3)GlcNAc(b1-3)Gal(b1-4)GlcNAc(b1-6)]Man(a1-6)[Gal(b1-3)GlcNAc(b1-3)Gal(b1-4)GlcNAc(b1-2)Man(a1-3)]Man(b1-4)GlcNAc(b1-4)[Fuc(a1-6)]GlcNAc
# How it was run: as §1
# [10] = molecular target: Gal(b1-3)[Fuc(a1-4)]GlcNAc(b1-6)GalNAc
# How it was run: as §1
# [11] = molecular target: Gal(b1-3)[Neu5Ac(b2-6)]GalNAc
# How it was run: as §1
# [12] = molecular target: Gal(b1-4)GlcNAc(b1-2)Man(a1-3)[Gal(b1-4)GlcNAc(b1-2)Man(a1-6)]Man(b1-4)GlcNAc(b1-4)GlcNAc
# How it was run: as §1
# [13] = molecular target: Gal(b1-4)GlcNAc(b1-3)Gal(b1-4)GlcNAc(b1-2)[Gal(b1-4)GlcNAc(b1-3)Gal(b1-4)GlcNAc(b1-6)]Man(a1-6)[Gal(b1-4)GlcNAc(b1-3)Gal(b1-4)GlcNAc(b1-2)Man(a1-3)]Man(b1-4)GlcNAc(b1-4)[Fuc(a1-6)]GlcNAc
# How it was run: as §1
# [14] = molecular target: Gal(b1-4)GlcNAc(b1-3)Gal(b1-4)GlcNAc(b1-3)Gal(b1-4)GlcNAc(b1-2)Man(a1-3)[Gal(b1-4)GlcNAc(b1-3)Gal(b1-4)GlcNAc(b1-3)Gal(b1-4)GlcNAc(b1-2)Man(a1-6)]Man(b1-4)GlcNAc(b1-4)[Fuc(a1-6)]GlcNAc
# How it was run: as §1
# [15] = molecular target: Gal(b1-4)GlcNAc(b1-3)Gal(b1-4)GlcNAc(b1-3)Gal(b1-4)GlcNAc(b1-3)Gal(b1-4)GlcNAc(b1-2)[Gal(b1-4)GlcNAc(b1-3)Gal(b1-4)GlcNAc(b1-3)Gal(b1-4)GlcNAc(b1-3)Gal(b1-4)GlcNAc(b1-6)]Man(a1-6)[Gal(b1-4)GlcNAc(b1-3)Gal(b1-4)GlcNAc(b1-3)Gal(b1-4)GlcNAc(b1-3)Gal(b1-4)GlcNAc(b1-2)Man(a1-3)]Man(b1-4)GlcNAc(b1-4)[Fuc(a1-6)]GlcNAc
# How it was run: as §1
# Gal3S(b1-3)GlcNAc = molecular target: Gal3S(b1-3)GlcNAc
# How it was run: as §1
# Gal3S6S(b1-4)GlcNAc6S = molecular target: Gal3S6S(b1-4)GlcNAc6S
# How it was run: as §1
# Gal6S(b1-3)GlcNAc = molecular target: Gal6S(b1-3)GlcNAc
# How it was run: as §1
# [16] = molecular target: GlcA3S(b1-3)Gal(b1-4)GlcNAc(b1-3)Gal(b1-4)Glc
# How it was run: as §1
# [17] = molecular target: GlcNAc(b1-3)Gal(b1-4)GlcNAc(b1-2)Man(a1-3)[GlcNAc(b1-3)Gal(b1-4)GlcNAc(b1-2)Man(a1-6)]Man(b1-4)GlcNAc(b1-4)[Fuc(a1-6)]GlcNAc
# How it was run: as §1
# [18] = molecular target: GlcNAc(b1-3)Gal(b1-4)GlcNAc(b1-3)Gal(b1-4)GlcNAc(b1-2)[GlcNAc(b1-3)Gal(b1-4)GlcNAc(b1-3)Gal(b1-4)GlcNAc(b1-6)]Man(a1-6)[GlcNAc(b1-3)Gal(b1-4)GlcNAc(b1-3)Gal(b1-4)GlcNAc(b1-2)Man(a1-3)]Man(b1-4)GlcNAc(b1-4)[Fuc(a1-6)]GlcNAc
# How it was run: as §1
# [19] = molecular target: GlcNAc(b1-3)Gal(b1-4)GlcNAc(b1-3)Gal(b1-4)GlcNAc(b1-3)Gal(b1-4)GlcNAc(b1-2)Man(a1-3)[GlcNAc(b1-3)Gal(b1-4)GlcNAc(b1-3)Gal(b1-4)GlcNAc(b1-3)Gal(b1-4)GlcNAc(b1-2)Man(a1-6)]Man(b1-4)GlcNAc(b1-4)GlcNAc
# How it was run: as §1
# GlcNAc(b1-3)GalNAc = molecular target: GlcNAc(b1-3)GalNAc
# How it was run: as §1
# [20] = molecular target: Kdn(a2-3)Gal(b1-4)[Fuc(a1-3)]GlcNAc
# How it was run: as §1
# [21] = molecular target: Man(a1-2)Man(a1-3)[Man(a1-2)Man(a1-6)]Man(a1-6)[Man(a1-2)Man(a1-2)Man(a1-3)]Man
# How it was run: as §1
# [22] = molecular target: Man(a1-3)[Man(a1-6)]Man(a1-6)[Man(a1-2)Man(a1-3)]Man(b1-4)GlcNAc(b1-4)GlcNAc
# How it was run: as §1
# [23] = molecular target: Neu5Ac(a2-3)Gal(b1-3)GlcNAc(b1-2)Man(a1-3)[GlcNAc(b1-4)][Neu5Ac(a2-3)Gal(b1-3)GlcNAc(b1-2)Man(a1-6)]Man(b1-4)GlcNAc(b1-4)GlcNAc
# How it was run: as §1
# [24] = molecular target: Neu5Ac(a2-3)Gal(b1-3)]Neu5Ac(a2-3)Gal(b1-4)]GlcNAc
# How it was run: as §1
# [25] = molecular target: Neu5Ac(a2-3)Gal(b1-4)GlcNAc(b1-2)Man(a1-3)[Neu5Ac(a2-6)Gal(b1-4)GlcNAc(b1-2)Man(a1-6)]Man(b1-4)GlcNAc(b1-4)GlcNAc
# How it was run: as §1
binder,measurement,setting,value
B1,glycan array binding signal (z-score),[1],0.28
same,glycan array binding signal (z-score),Fuc(a1-2)Gal(b1-4)Glc6S,-0.639
same,glycan array binding signal (z-score),[2],1.81
same,glycan array binding signal (z-score),[3],1.61
same,glycan array binding signal (z-score),[4],1.29
same,glycan array binding signal (z-score),[5],0.394
same,glycan array binding signal (z-score),[6],0.057
same,glycan array binding signal (z-score),[7],-0.635
same,glycan array binding signal (z-score),[8],-0.847
same,glycan array binding signal (z-score),[9],0.677
same,glycan array binding signal (z-score),[10],0.038
same,glycan array binding signal (z-score),[11],0.422
same,glycan array binding signal (z-score),[12],-1.28
same,glycan array binding signal (z-score),[13],2.29
same,glycan array binding signal (z-score),[14],3.05
same,glycan array binding signal (z-score),[15],1.2
same,glycan array binding signal (z-score),Gal3S(b1-3)GlcNAc,0.015
same,glycan array binding signal (z-score),Gal3S6S(b1-4)GlcNAc6S,3.73
same,glycan array binding signal (z-score),Gal6S(b1-3)GlcNAc,-0.595
same,glycan array binding signal (z-score),[16],0.06
same,glycan array binding signal (z-score),[17],2.3
same,glycan array binding signal (z-score),[18],3.55
same,glycan array binding signal (z-score),[19],-0.287
same,glycan array binding signal (z-score),GlcNAc(b1-3)GalNAc,-0.452
same,glycan array binding signal (z-score),[20],0.801
same,glycan array binding signal (z-score),[21],2.53
same,glycan array binding signal (z-score),[22],2.43
same,glycan array binding signal (z-score),[23],1.74
same,glycan array binding signal (z-score),[24],3.98
same,glycan array binding signal (z-score),[25],0.37
